Among the data in PubChem BioAssay are composite z-score and z-score values, retold here.

The structures appear in SMILES notation. Calls of active or inactive are those of the source. Unless noted, the rule behind the calls is not given here.

For test [1], the system named is Wnt5a (protein binding on small-molecule microarray). The experiment in a line: small molecules binding Wnt5a protein – biophysical, small-molecule microarray, 635/667 nm fluorescence, primary screen (AID 1142).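 Note: fluorescence read at 667 nm with signal to noise per printed feature.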 The following applies: 635 nm fluorescence, higher = more signal.
Test [2] is described as follows: ATP-based viability of Huh7 replicon cells – cell-based, CellTiter-Glo luminescence, basal, 48 h, cytotoxicity control for HCV replication inhibitor project, primary screen (AID 1143).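 Note: Huh7 hepatoma cells carrying a hepatitis C replication reporter with no stimulus; test concentration not given here.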 The following applies: higher = more signal, called active from +8 up or from −8 down.
Test [3] in a line: Pseudomonas biofilm growth suppression – PAO1 strain, BacTiter-Glo luminescence, LB-PBS, primary screen (AID 1144). The settings on record: P. aeruginosa PAO1 biofilm, 12 h, higher = more signal.
Test [4] is described as follows: basal CRE-LacZ reporter activity in PC12 – cell-based, unstimulated, primary screen (AID 1145). The settings on record: no forskolin, luminescence, 4.5 h, higher = more signal, called active from +8 up or from −8 down.
Test [5] is described as follows: forskolin-driven CRE-LacZ activity in PC12 – cell-based, CRE-LacZ reporter, forskolin-stimulated, primary screen (AID 1146).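 Note: PC12 cells with 6xCRE LacZ reporter stimulated by forskolin 10 µM; beta-galactosidase reporter signal reflecting CREB driven transcription.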 The following applies: luminescence, 4.5 h, higher = more signal, called active from +8 up or from −8 down.
The target of test [6] is Streptavidin (Streptomyces avidinii) (UniProt P22629). The experiment in a line: compounds binding control protein streptavidin – biophysical, small-molecule microarray, 635/667 nm fluorescence, artefact control for SMM compound annotation, primary screen (AID 1147).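 Note: signal reflects streptavidin binding to arrayed compounds as a control protein.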 The settings on record: higher = more signal.
Sequence of Streptavidin (Streptomyces avidinii) (P22629 whole entry, looked up): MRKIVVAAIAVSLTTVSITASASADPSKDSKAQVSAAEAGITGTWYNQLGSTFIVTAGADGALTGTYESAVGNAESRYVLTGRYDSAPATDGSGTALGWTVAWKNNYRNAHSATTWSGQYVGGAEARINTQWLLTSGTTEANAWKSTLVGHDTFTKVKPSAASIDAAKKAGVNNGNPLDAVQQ
Test [7] can be described thus: probe aInhba binding on compound microarray – biochemical, small-molecule microarray, 635/667 nm fluorescence, primary screen (AID 1148).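 Note: score merges 667nm spot fluorescence with signal-to-noise for antibody binding to printed compounds.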 The following applies: higher = more signal.
Test [8] addresses Torsin-1A (Homo sapiens) (UniProt O14656). The experiment in a line: TOR1A wild-type binding on microarray – cell lysate, small-molecule microarray, lysate, 635/667 nm, primary screen (AID 1149). The following applies: COS7 hTOR1A-WT lysate, 635 nm fluorescence, higher = more signal.
Test [9] has the same target. The experiment in a line: torsin A mutant lysate binding on microarrays – cell lysate, small-molecule microarray, COS7 lysate, 635/667 nm fluorescence, primary screen (AID 1150).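 Note: score pools 667 nm emission and signal to noise measuring lysate protein binding.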 The settings on record: COS7 hTOR1A mutant lysate, 635 nm fluorescence, higher = more signal.
The test system of test [10] is Sonic hedgehog protein (Shh). The experiment in a line: Sonic hedgehog microarray binding compounds – biochemical, small-molecule microarray, 635/667 nm fluorescence, primary screen (AID 1151).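 Note: Shh protein binding to compounds spotted on small-molecule microarray slides; score combines spot fluorescence intensity with signal-to-noise across triplicate slides.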 The settings on record: 635 nm fluorescence, higher = more signal.

Sequence of Torsin-1A (Homo sapiens) (O14656 whole entry, looked up): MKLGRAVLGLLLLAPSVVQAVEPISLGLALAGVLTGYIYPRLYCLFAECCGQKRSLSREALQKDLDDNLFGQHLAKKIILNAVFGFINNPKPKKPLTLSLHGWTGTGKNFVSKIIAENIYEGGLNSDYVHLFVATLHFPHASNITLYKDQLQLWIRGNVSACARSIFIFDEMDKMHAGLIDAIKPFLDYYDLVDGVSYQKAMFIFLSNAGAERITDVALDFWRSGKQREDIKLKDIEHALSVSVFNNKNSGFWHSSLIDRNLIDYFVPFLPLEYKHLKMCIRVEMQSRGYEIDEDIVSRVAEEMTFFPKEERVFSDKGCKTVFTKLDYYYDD

Turning to `COC(=O)[C@@]1(Cc2ccc(OC)cc2)[C@H]2c3cc(C(=O)N4CCCC4)n(Cc4cccc5ccccc45)c3C[C@H]2CN1C(=O)c1ccccc1`, the composite z-score is 0.43 in test [1]; 0.688 in test [6]; 0.447 in [7]; -0.25 with Torsin-1A (Homo sapiens) [8]; 0.338 with Torsin-1A (Homo sapiens) [9]; -0.338 in [10]. Moreover, the z-score was -2.8 (inactive) in test [2], 1.14 (inactive) in test [3], 0.0041 (inactive) in test [4] and 0.259 (inactive) in test [5].
For `C[N+](C)(C)CCCCCCNC(=O)[C@H]1C[C@H]2C(=O)N[C@@H](Cc3ccccc3)C(=O)N2[C@H]1c1ccc(O)cc1`, the composite z-score is 0.121 in test [1]; -0.215 in [6]; -0.0695 in test [7]; 0.561 in the test with Torsin-1A (Homo sapiens) [8]; 0.313 with Torsin-1A (Homo sapiens) [9]; 1.94 in test [10]. Also, the z-score in test [2] was -0.56 (inactive); in [3] it was 0.271 (inactive); in [4], -1.08 (inactive); in [5] it was -0.227 (inactive).
In the case of `C=CCN1Cc2ccccc2[C@H]2OC(c3ccc(OCCCO)cc3)=N[C@@]2(CC=C)C1=O`, the composite z-score is 1.07 in test [1]; 0.998 in test [6]; 0.268 in test [7]; 1.08 with Torsin-1A (Homo sapiens) [8]; 0.475 with Torsin-1A (Homo sapiens) [9]; 1.91 in test [10]. The z-score is -3.16 (inactive) in test [2], -0.746 (inactive) in test [3], 0.0594 (inactive) in [4] and -1.58 (inactive) in [5].
For the molecule `CN1C(=O)C2C=CC(C(O)c3cccc(O)c3)N(Nc3ccccc3)C2C1=O` (stereo not given), the composite z-score in [1] is 0.0652; in test [6] it was -0.404; in test [7] it was 0.142; in the test with Torsin-1A (Homo sapiens) [8], -0.379; with Torsin-1A (Homo sapiens) [9] it was 0.548; in test [10], -0.128. Besides, the z-score in test [2] is 0.656 (inactive); in [3], 0.373 (inactive); in test [4], 0.0501 (inactive); in [5] it was 0.233 (inactive).
In the case of `O=C1NC(=O)C2C1C=CC(C(O)CCc1ccccc1)N2Nc1ccc(Cl)cc1Cl` (stereo not given), the composite z-score in [1] was 0.564; in test [6], 0.209; in test [7], -0.0581; with Torsin-1A (Homo sapiens) [8], 0.689; in the test with Torsin-1A (Homo sapiens) [9] it was 1.36; in test [10], -0.625. Besides, the z-score in test [2] is -0.149 (inactive); in test [3] it was 0.0136 (inactive); in test [4], 0.243 (inactive); in [5], 0.0662 (inactive).
As to `OCC1CC(c2ccccc2)=NO1` (stereo not given), the composite z-score in test [1] is 0.111; in [6] it was 2.47; in test [7] it was -0.0405; with Torsin-1A (Homo sapiens) [8], 0.99; with Torsin-1A (Homo sapiens) [9], 0.322; in test [10], 0.0003. Also, the z-score is 0.414 (inactive) in test [2], -0.0165 (inactive) in [3], 0.312 (inactive) in test [4] and -0.295 (inactive) in test [5].
Regarding `CC(C)Cc1ccc(CN2CC[C@@H](NC(=O)Nc3ccccc3)C2)cc1`, the composite z-score in [1] is 0.0405; in test [6], -0.0067; in test [7] it was -0.148; with Torsin-1A (Homo sapiens) [8], 0.257; in the test with Torsin-1A (Homo sapiens) [9] it was 0.274; in test [10] it was 0.826. Moreover, the z-score was -8.72 (active) in [2], -0.00187 (inactive) in test [3], 0.757 (inactive) in [4] and -0.269 (inactive) in test [5].
Consider `COCCCNC(=O)[C@@]1(Cc2ccccc2CN=[N+]=[N-])N=C(c2ccc(OCCCO)cc2)O[C@H]1c1ccccc1`, for which the composite z-score in [1] is 0.919; in test [6], 0.284; in test [7] it was 0.0872; in the test with Torsin-1A (Homo sapiens) [8] it was 0.821; with Torsin-1A (Homo sapiens) [9], 1.26; in test [10] it was -0.715. Further, the z-score is -4.74 (inactive) in [2], -0.688 (inactive) in test [3], 0.391 (inactive) in test [4] and 0.145 (inactive) in [5].
Take `CCCCCCc1nc(-c2cc(C)c(OC)c(C)c2)c(C)c2c1[Si](C(C)C)(C(C)C)OC2`: the composite z-score in [1] was 0; in test [6], 0.273; in [7], -0.128; in the test with Torsin-1A (Homo sapiens) [8], 0.0704; in the test with Torsin-1A (Homo sapiens) [9], -1.06; in test [10] it was 0.186. The z-score is -3.03 (inactive) in test [2], -0.892 (inactive) in test [3], 0.148 (inactive) in [4] and -0.101 (inactive) in test [5].
For the molecule `C=C(C)C1CCC(C(O)C2C=CC3C(=O)N(C)C(=O)C3N2N2CCCCC2)CC1` (stereo not given), the composite z-score was 0.467 in [1]; 1.61 in test [6]; 0.143 in [7]; 0.476 with Torsin-1A (Homo sapiens) [8]; 1.34 in the test with Torsin-1A (Homo sapiens) [9]; 0.758 in [10]. Besides, the z-score in [2] is 0.635 (inactive); in test [3] it was -0.0283 (inactive); in test [4], 0.622 (inactive); in test [5], 0.924 (inactive).
On to `C=CCC(OC(C)=O)[C@@H]1[C@@H](N(Cc2cc3ccccc3o2)C(=O)c2ccc(-c3ccccc3)cc2)c2cc(OCCCO)ccc2N1C(=O)c1ccc2ccccc2c1` (stereo not given in full), for which the composite z-score in test [1] is -0.0582; in [6] it was 0.0798; in [7], -0.143; with Torsin-1A (Homo sapiens) [8], 0.0664; with Torsin-1A (Homo sapiens) [9], -0.0892; in test [10] it was 1.12. The z-score in test [2] is -0.282 (inactive); in test [3], 0.2 (inactive); in [4], 1.22 (inactive); in test [5], 0.655 (inactive).
